Source: PubChem BioAssay (several laboratories)
In the library only some 2% were active in any assay of this set; here they are far more common.
PrP UTR inh: suppresses PrP 5' UTR mRNA reporter expression; hit rate 0.35% among 340,000; inhibition, % (test concentration not listed); cell-based PrP 5' UTR mRNA reporter, plate reader; AID 488862; in the data active = inhibition above about 52%; also: 0 = median of the neutral control wells
BJeLR viability: BJeLR cell viability loss. BJeLR (HRASV12) viability, CellTiter-Glo ATP luminescence, 48 h. inhibition, % (concentration not given with the values). hit rate 0.17% among 300,000; in the data active = inhibition above about 50%
PrPC surface inh: inhibitors of human cell surface prion protein PrPC; P04156; TR-FRET read-out; inhibition, % at 13.8 µM; hit rate 0.43% among 370,000; in the data active = inhibition above about 24%; also: 0% = median of the test wells and 100% = reference compound wells
Y pestis TopoI: Y. pestis Topo-I inhibition via cleavage products | activity, % at 10 µM | hit rate 0.064% among 360,000 | Y. pestis Topo-I cleavage product accumulation, plate reader | AID 504884; in the data active = activity above about 50%, passing the limit was not always enough
PfHsp40 yeast: rescue of PfHsp40-mediated yeast toxicity. S. cerevisiae expressing PfHsp40, growth rescue, ATP luminescence. growth rescue, % at 12.5 µM. hit rate 0.68% among 340,000. AID 504582; in the data active = growth rescue above about 28%, passing the limit was not always enough;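 also: yeast W303a lacking pdr1 and pdr3 grown in galactose medium; growth measured after three days at 30 °C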
CCHF vOTU inh-1: CCHFV vOTU protease inhibition; inhibition, % at 11.5 µM; hit rate 0.55% among 370,000; Pep-AMC fluorescence; also: 0% = vehicle wells with enzyme and 100% = no enzyme wells
CCHF vOTU inh-2: CCHFV vOTU protease inhibition, confirmation; shares compounds with CCHF vOTU inh-1; Recombinant CCHFV vOTU, Pep-AMC fluorescence; inhibition, % at 11.5 µM; hit rate 17% among 1,900; AID 686976
* = called active by the depositor; · = no result shown. Rule as the data show it, unless noted: active = inhibition above about 30%; inactive = the rest.

SMILES	PrP UTR inh	BJeLR viability	PrPC surface inh	Y pestis TopoI	PfHsp40 yeast	CCHF vOTU inh-1	CCHF vOTU inh-2
COc1cc2sc3cc(NCc4ccc(C)o4)ccc3c(=O)c2cc1OC	-38.9	·	-3.7	21.2	1.9	-15.9	·
COC(=O)c1cc(-c2c(C)noc2C)c(=O)n2c1CCC2	·	·	5.2	·	·	6.3	·
Cc1cc(C)c(NC(=O)CSc2ccc(-c3ccccn3)nn2)c(C)c1	-16.6	-5.8	-0.8	11.5	-1.5	-6.5	·
COC(=O)C1CN(Cc2ccccc2)CCS(=O)(=O)N1Cc1cn(Cc2cccc(Cl)c2)nn1 (stereo not given)	·	·	-4.8	·	·	4.5	·
CC(=O)O[C@@H]1C=C[C@@H](C#Cc2ccc(C(C)(C)C)cc2)O[C@@H]1COC(=O)Nc1ccccc1	·	·	-1.3	·	·	33.6*	-7.7
Cc1cc(NS(=O)(=O)c2ccc(NC(=O)CSc3nnc(-c4ccco4)n3-c3ccc(Cl)cc3)cc2)nc(C)n1	·	·	-2.0	·	·	1.6	·
CCOC(=O)[C@]12Cc3cc(C)ccc3[C@H]1N(CCC(=O)OC)C(=O)c1ccccc12	·	·	11.0	·	·	10.8	·
O=C1C=CC(=O)c2c(O)c(N3CCN(CCOCCO)CC3)c(Br)c(O)c21	-71.6	·	-39.0	-23.8	-0.4	111.1*	103.6*
N#C/C(=N\Nc1cccc(Cl)c1)C(=O)c1ccccc1	-4.8	2.4	3.4	-4.7	-0.7	34.9*	-2.7
CN(C)c1ccc(N/C=C/C(=O)c2ccccc2)cc1	51.1	10.6	-18.2	-0.9	-0.6	60.5*	-4.1
O=C(NC1CCC1)O[C@H]1CC[C@@]23CCCN2C(=O)CCC[C@H]3C1	·	·	0.8	·	·	·	·
COc1ccc2c(CC(=O)Nc3nc(C)cs3)coc2c1	-28.0	1.0	3.2	-3.2	-0.8	3.5	·
CC(C)(C)OC(=O)N1CCC(C(=O)Nc2cccc(C(=O)NCCCc3ccccc3)c2)CC1	-5.3	·	-6.2	21.8	5.9	12.3	·
C[C@@H]1CN(c2ccc(N3CCN(C(=O)OC(C)(C)C)C[C@@H]3C)cc2C#N)C[C@H](C)O1	·	·	7.9	·	·	41.0*	-2.9
CCc1nnc(NC(=O)CCc2ccc(C)o2)s1	-22.4	10.1	1.9	-0.6	0.9	-16.8	·
N#CCCN(CCC#N)C(=O)c1ccc(Cl)cc1	-9.2	-17.6	3.0	-2.6	-0.3	36.2*	-11.8
CCOC(=O)[C@@]12CCC3=C1N(CCC3)C(=O)[C@H](CC(=O)NCCCN1CCCC1=O)C2	·	·	0.6	·	·	-3.6	·
O=C(O)CC1S/C(=N/N=C/c2ccc(-c3ccc(Cl)c([N+](=O)[O-])c3)o2)NC1=O (stereo not given)	-4.8	-1.2	-10.1	-7.0	-0.7	6.3	·
CCc1nc(N)nc(N)c1-c1ccc(N(C)Cc2ccccc2)c([N+](=O)[O-])c1	-12.1	·	-1.6	-1.6	0.2	-7.4	·
CC1=NN(c2ccc(Cl)cc2)C(=O)C1	-24.4	2.2	5.6	-3.5	0.3	41.4*	-10.9
CC(NC(=O)CS(=O)(=O)c1ccccc1)c1ccccc1 (stereo not given)	-17.6	-7.3	-5.7	-1.2	1.3	36.1*	-25.4
CCOC(=O)N[C@H](C(=O)N1CCC[C@H]1C(=O)NC1CCCC1)C1CCCCC1	·	·	-6.7	·	·	-1.7	·
Fc1ccc2nc(-c3ccc(CN4CCC(c5nc6ccccc6[nH]5)CC4)cc3)c(-c3ccccc3)nc2c1	·	·	-17.4	·	·	9.3	·
Nc1ncc(Br)cc1S(=O)(=O)Nc1cc(C(F)(F)F)cc(C(F)(F)F)c1	-21.5	11.4	24.4	-0.5	0.2	31.8*	13.0
Cc1cc2c(=Cc3ccc(N(C)C)cc3)c3ccccc3n2[n+]1C	-22.4	·	-33.5	-34.5	179.6*	34.4*	8.6
SMILES	PrP UTR inh	BJeLR viability	PrPC surface inh	Y pestis TopoI	PfHsp40 yeast	CCHF vOTU inh-1	CCHF vOTU inh-2
CC(=O)N1CCc2cc(Br)cc(S(=O)(=O)N3CCN(c4ccccn4)CC3)c21	-11.4	-6.0	-0.3	35.8	0.4	-3.4	·
Cc1cc(C)c(Nc2cc(S(=O)(=O)O)c(N)c3c2C(=O)c2ccccc2C3=O)c(C)c1	-4.2	·	-50.8	-11.7	70.6*	46.8*	4.2
C#CCNc1cccc2c1S(=O)(=O)N[C@H](C)CO2	·	·	5.0	·	·	-12.4	·
CC(=O)Nc1ccc(-c2csc(NNC(=O)c3ccccc3)n2)cc1	-11.1	0.7	-7.7	-1.7	-2.3	3.2	·
CC1=NN(Cc2ccccc2)C(=O)C1	-19.3	0.6	3.4	-8.0	-1.6	35.7*	-19.2
Cc1ccc(Cl)cc1-c1cc(C(=O)NCc2cc(C(F)(F)F)cc(C(F)(F)F)c2)[nH]n1	·	·	-1.7	-3.0	·	33.0*	-19.4
CC(C)CC(=O)c1c(O)cc(O)c2c1OC1=C(C(=O)C(C)(C)C(=O)C1(C)C)C2CC(C)C (stereo not given)	·	·	4.7	·	·	23.7	·
CN(CC(=O)Nc1ccc(F)cc1)C(=O)C1CCN(S(=O)(=O)c2ccc3c(c2)OCCO3)CC1	-3.7	-4.2	-2.2	4.1	0.1	34.4*	-16.5
Cn1c(N)c(C(=O)COC(=O)c2ccc([N+](=O)[O-])o2)c(=O)n(C)c1=O	-81.4	-13.2	-32.7	1.9	-1.3	43.8*	-5.4
Cc1ccc(S(=O)(=O)Nc2ccc(O)c3ccccc23)c(C)c1	-23.5	9.4	-9.6	-7.6	-0.7	66.2*	-18.9
O=C(N[C@@H]1C[C@@H]2O[C@@H](CO)CC[C@@H]2O[C@@H]1CCc1ccc(-c2cccnc2)cc1)c1cccc(F)c1	·	·	-5.7	·	·	5.8	·
CCC(=O)Nc1ccc2ccccc2c1	-19.0	-6.8	4.1	2.8	1.1	-9.9	·
CCCCCCCCN1C(=O)[C@H](CC(=O)NCc2cccs2)C[C@@]2(C(=O)OC)CC(C)(C)CC=C12	·	·	5.2	·	·	22.4	·
CN1c2ccccc2C(O)=C(C(=O)Nc2ccccc2)S1(=O)=O	-10.0	2.4	0.2	5.9	-0.1	8.5	·
S=C1Nc2ccccc2CS1	·	·	0.6	-7.5	·	-2.9	·
CN(N=Cc1cccc2cccnc12)c1ccc([N+](=O)[O-])cc1[N+](=O)[O-]	-13.6	·	5.0	-3.5	0.3	0.2	·
CCCCCCCCN1C(=O)[C@H](CC(=O)NCc2ccc(C)o2)C[C@@]2(C(=O)OC)CC(C)(C)CC=C12	·	·	1.9	·	·	30.3*	7.3
CCOC(=O)c1c(NC(=O)COC(=O)Cn2cnc3ccccc32)sc2c1CCC(C)C2 (stereo not given)	-6.9	·	5.0	7.4	4.1	46.7*	8.8
CC(C)C[C@H](NC1(C(=O)NC2CCCCC2)CCN(C)CC1)C(=O)NCC(c1ccccc1)c1ccccc1	·	·	-21.2	·	·	·	·
O=C(NCc1ccccc1)C(=O)c1cn(CC(=O)N2CCOCC2)c2ccccc12	-31.2	-2.2	-15.0	10.7	-0.7	34.6*	-9.2
Nn1c(SCC(=O)Nc2nccs2)nnc1-c1cc(-c2ccc(F)cc2)n[nH]1	·	·	3.2	·	·	2.8	·
O=C(CSc1nnc(-c2ccccc2Br)o1)Nc1nncs1	-23.0	·	21.0	2.2	-1.1	30.4*	-22.3
CC(C)N1CC2(CC(c3ccccc3F)=NO2)CN1C(=O)c1ccc(C(C)(C)C)cc1 (stereo not given)	·	·	4.7	6.2	·	34.5*	-4.5
Cc1ccccc1OC(C)c1nc(-c2ccccc2)no1 (stereo not given)	-22.0	6.1	-0.5	6.7	-0.3	4.3	·
